This is a sample that favours compounds with a hit; in the whole collection about 12% have one here.
TDP1 inh – blocks human tyrosyl-DNA phosphodiesterase 1; recombinant TDP1, AlphaScreen DNA substrate cleavage; Potency, µM (titrated, usually from 130 µM), for inactives: top-dose activity change, negative = inhibition, usual class: inhibitors; 350,000 tested, 0.28% active; note: % is set by controls: 0 for no effect and ±100 for the full control effect; nearly all actives have a fitted effect of over 40% in size
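Compounds were preincubated with Tdp1 (1 nM final) for 15 min at room temperature before substrate (15 nM final) started a 5 min reaction; beads (10 ug/ml final) were then added for 10 min before AlphaScreen detection.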
JMJD2A Tudor inh – inhibitors of human JMJD2A Tudor domain. O75164. AlphaScreen JMJD2A-Tudor / H3K4me3 peptide binding. Potency, µM (top dose mostly 114 µM), inactives show top-dose activity change, negative = inhibition, most hits filed as inhibitors. 390,000 tested, 4.4% active; note: % is set by controls: 0 for no effect and ±100 for the full control effect; nearly all actives have a fitted effect of over 50% in size
G9a block – inhibitors of human histone lysine methyltransferase G9a | G9a H3K9 monomethylation, AlphaScreen, 2 h | Q96KQ7 | 350,000 tested, 8.8% active | Potency, µM (top dose mostly 102 µM), for the others: top-dose activity, negative = inhibition, most hits filed as inhibitors; note: % is set by controls: 0 for no effect and ±100 for the full control effect; nearly all actives have a fitted effect of over 75% in size
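Quantitative HTS format: methyltransferase activity on a biotin-tagged H3K9 peptide is measured by AlphaScreen, using a rabbit anti-monomethyl-H3K9 antibody with streptavidin donor and anti-IgG acceptor beads. Final levels are 20 nM enzyme, 500 nM peptide, 20 uM SAM; 2 h RT.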
BAZ2B inh – blocks human BAZ2B; Q9UIF8; AlphaScreen BAZ2B-H3K14Ac peptide displacement; Potency, µM (series often up to 114 µM), for the others: top-dose activity change, negative = inhibition, usual class: inhibitors; 360,000 tested, 4.4% active; AID 504333; note: % is set by controls: 0 for no effect and ±100 for the full control effect; nearly all actives have a fitted effect of over 60% in size
Target sequence (Q9UIF8 whole entry, looked up): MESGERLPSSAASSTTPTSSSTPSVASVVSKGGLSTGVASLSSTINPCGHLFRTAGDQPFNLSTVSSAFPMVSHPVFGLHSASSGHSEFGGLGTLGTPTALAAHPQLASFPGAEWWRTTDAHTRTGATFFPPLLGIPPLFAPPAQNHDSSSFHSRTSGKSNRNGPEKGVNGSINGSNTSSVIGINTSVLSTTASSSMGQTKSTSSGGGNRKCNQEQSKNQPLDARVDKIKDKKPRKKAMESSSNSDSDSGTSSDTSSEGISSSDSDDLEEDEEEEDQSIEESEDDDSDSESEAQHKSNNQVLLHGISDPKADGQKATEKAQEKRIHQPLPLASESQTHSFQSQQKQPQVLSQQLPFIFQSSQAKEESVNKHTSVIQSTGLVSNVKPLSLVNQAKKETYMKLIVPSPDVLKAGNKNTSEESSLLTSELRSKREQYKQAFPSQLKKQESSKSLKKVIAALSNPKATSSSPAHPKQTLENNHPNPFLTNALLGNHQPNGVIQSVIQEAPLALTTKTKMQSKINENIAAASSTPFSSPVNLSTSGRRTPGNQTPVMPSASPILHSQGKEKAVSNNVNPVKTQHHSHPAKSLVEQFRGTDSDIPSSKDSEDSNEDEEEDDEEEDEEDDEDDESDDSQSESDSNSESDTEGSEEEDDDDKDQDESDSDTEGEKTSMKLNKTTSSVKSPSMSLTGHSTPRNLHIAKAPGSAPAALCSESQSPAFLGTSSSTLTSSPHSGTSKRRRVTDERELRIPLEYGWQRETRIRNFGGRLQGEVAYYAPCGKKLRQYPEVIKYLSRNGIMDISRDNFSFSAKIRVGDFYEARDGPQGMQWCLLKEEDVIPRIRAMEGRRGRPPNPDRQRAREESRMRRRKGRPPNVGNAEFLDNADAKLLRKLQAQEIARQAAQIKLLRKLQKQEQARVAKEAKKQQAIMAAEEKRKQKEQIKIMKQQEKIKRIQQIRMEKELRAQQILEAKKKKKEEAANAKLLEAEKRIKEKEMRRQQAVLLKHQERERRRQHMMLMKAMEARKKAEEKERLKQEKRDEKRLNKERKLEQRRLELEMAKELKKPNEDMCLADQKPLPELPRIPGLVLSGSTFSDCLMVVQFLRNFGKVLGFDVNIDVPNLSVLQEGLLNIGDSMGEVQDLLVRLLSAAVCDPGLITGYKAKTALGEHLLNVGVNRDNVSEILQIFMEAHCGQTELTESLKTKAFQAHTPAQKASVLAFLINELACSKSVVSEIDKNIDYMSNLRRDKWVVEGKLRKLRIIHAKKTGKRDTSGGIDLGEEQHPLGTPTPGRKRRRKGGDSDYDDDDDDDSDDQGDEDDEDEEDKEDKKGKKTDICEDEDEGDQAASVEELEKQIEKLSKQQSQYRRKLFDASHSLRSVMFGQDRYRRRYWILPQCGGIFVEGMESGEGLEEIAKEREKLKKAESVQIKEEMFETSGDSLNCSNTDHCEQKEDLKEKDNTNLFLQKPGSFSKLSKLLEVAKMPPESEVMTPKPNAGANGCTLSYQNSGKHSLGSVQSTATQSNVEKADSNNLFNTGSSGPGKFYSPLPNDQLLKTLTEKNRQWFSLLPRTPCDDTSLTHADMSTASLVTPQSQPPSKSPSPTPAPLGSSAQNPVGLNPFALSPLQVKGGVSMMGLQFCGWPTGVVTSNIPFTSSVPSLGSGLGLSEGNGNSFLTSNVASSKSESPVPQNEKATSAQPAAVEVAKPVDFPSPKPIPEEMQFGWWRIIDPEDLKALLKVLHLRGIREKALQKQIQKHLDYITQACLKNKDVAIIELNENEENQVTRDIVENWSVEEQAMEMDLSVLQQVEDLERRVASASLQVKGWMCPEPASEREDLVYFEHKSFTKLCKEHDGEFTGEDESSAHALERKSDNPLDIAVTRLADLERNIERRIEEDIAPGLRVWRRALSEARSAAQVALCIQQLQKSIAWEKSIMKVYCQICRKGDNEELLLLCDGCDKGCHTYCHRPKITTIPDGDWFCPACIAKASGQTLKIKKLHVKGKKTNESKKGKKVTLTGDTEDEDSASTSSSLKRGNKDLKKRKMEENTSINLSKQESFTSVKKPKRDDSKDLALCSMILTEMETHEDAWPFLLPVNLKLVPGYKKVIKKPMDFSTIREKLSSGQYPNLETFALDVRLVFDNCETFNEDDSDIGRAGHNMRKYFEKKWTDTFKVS
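BAZ2B (50 nM) with biotin-H3(5-23)K14Ac peptide (50 nM) in PBS pH 7.4, 0.01% Tween-20, preformed 30 min, then compound 30 min at room temperature; top concentration 110uM. AlphaScreen streptavidin donor/nickel chelate acceptor beads (10 ug/mL final), 20 min dark, signal read.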
HP1b binding inh – HP1-beta chromodomain-methylated histone interaction inhibition | AID 540317 | Potency, µM (top dose mostly 114 µM), for the others: top-dose activity change, negative = inhibition, actives largely listed as inhibitors | AlphaScreen HP1-beta / biotin-H3K9me3 peptide binding | 390,000 tested, 0.56% active; note: nearly all actives have a fitted effect of over 70% in size
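Compound inhibition of the preformed complex between 50 nM HP1-beta and 50 nM biotinylated H3K9me3 peptide was read by AlphaScreen. Buffer was PBS pH 7.4 with 0.01% Tween-20. Incubations ran 30 min at room temperature, with 10 ug/mL donor/acceptor beads.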
Sfp inh – blocks B. subtilis Sfp PPTase activity | Q9F4F7 | Potency, µM, for the others: largest response in the series, negative = inhibition, usual class: inhibitors | 310,000 tested, 3.5% active | Biochemical Sfp PPTase activity, qHTS;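 note: the enzyme is Sfp with the accession as filed and its product quenches rhodamine fluorescence; 0% = enzyme reaction without inhibitor and -100% = no enzyme wells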
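Fluorescence-quenching assay with 15 nM Sfp, 5 uM rhodamine-CoA and 12.5 uM BHQ-2-labelled ybbR peptide in pH 7.6 Hepes/MgCl2 buffer. Enzyme was pre-incubated with compound for 15 min at room temperature. Rate was taken from the 30-min fluorescence change (525/598 nm).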
* = called active by the depositor; ? = inconclusive; · = no result shown; [ ] = remark or other dose. Calls come from the whole dose curve; as a rule, active = well fitted curve in the direction sought with a large enough effect; inconclusive = small, poorly fitted or top-dose-only effect, or another doubt; inactive = no such curve, though single readings can be large; an effect the other way counts as inactive or inconclusive. Potency is the fitted concentration of half-maximal effect.

SMILES	TDP1 inh	JMJD2A Tudor inh	G9a block	BAZ2B inh	HP1b binding inh	Sfp inh
CC1CCCN(Cc2cn3c(-c4cccc(Br)c4)nnc3s2)C1 (stereo unspecified)	5.5%	-12.9%	5.1%[59 µM]	3.6%	17.4%[57 µM]	·
Cc1ccccc1-n1c([C@@H]2C[C@H]2c2ccccc2)n[nH]c1=S	3.5%	44.7µM*	·	-16.4%	8.7%	-4.2%
O=C(Nc1cc([N+](=O)[O-])ccc1O)c1cccc(C(=O)Nc2cc([N+](=O)[O-])ccc2O)c1	·	?	-12.2%[59 µM]	50.1µM*	-24.3%	13.1%
CCN(CCO)c1nc(SC)nc2c1sc1nc(-c3ccco3)c3c(c12)CCC3	3.9%	-9.7%	?	50.1µM*	5.7%	?
COc1ccc(Cl)cc1NC(=O)c1cc(S(=O)(=O)N2CCC(C)CC2)cn1C	6.5%	-13.7%	-2.3%[59 µM]	0.4%	16.3%[57 µM]	·
CCOC(=O)N1CCC(N2CCN(S(=O)(=O)CC)CC2)CC1	·	4.47µM*	?	-31.2%	?	-22.2%
CCN(CC)C(=O)CSc1nnc2nnc3cc(OC)ccc3n12	1.4%	-18.4%	35.5µM*	-15.9%	10.5%	2.3%
Cc1ccc(S(=O)(=O)NCC(Nc2cccc(Cl)c2)c2ccccc2)cc1 (stereo unspecified)	1.9%	-7.1%	?	-18.1%	40.8%	·
C=CCn1c(-c2cccn(Cc3ccc(Cl)cc3)c2=O)n[nH]c1=S	-5.9%	10µM*	4.47µM*	-9.2%	1.3%	6.9%
Cn1c(=O)c2cc(NCc3ccccc3)nnc2n(C)c1=O	-7.1%	2.9%	14.1µM*	-8.4%	36.0%	?
CCc1cccc(CC)c1NC(=O)COC(=O)c1cccc(S(=O)(=O)N2CCc3ccccc3C2)c1	3.2%	8.2%	17.6%[59 µM]	5.4%	40.1%	2.8%
COc1ccccc1CCC(=O)NNC(=O)c1ccc(Br)cc1	7.1%	-7.5%	1.3%	1.2%	23.9%	10.3%
CC(=O)Nc1ccc(S(=O)(=O)N2CCNC(=O)C2)cc1	1.2%	-11.0%	·	·	24.6%	·
CC(=O)c1ccc(OCCCC(=O)Nc2nnc(C3CC3)s2)cc1	-3.0%	-33.3%	·	·	14.5%	·
CCOC(=O)C1CCCN(CC(=O)Nc2cccc(C(C)=O)c2)C1 (stereo unspecified)	-10.3%	22.4µM*	17.8µM*	50.1µM*	?	?
N=C1CCC(=N)c2c1c(O)c1ccccc1c2O	5.5%	14.1µM*	·	14.1µM*	20µM*	?
O=C(CSc1n[nH]c(-c2ccccc2)n1)N1CCN(c2ccccc2F)CC1	5.4%	-16.2%	10.2%[59 µM]	-2.2%	11.5%[57 µM]	·
CNC(=O)c1ccccc1Sc1cccc2cccc(C(=O)O)c12	·	0.0%	27.8%	0.6%	33.9%	12.1%
O=C(c1ccc(F)cc1F)N(Cc1ccccn1)Cc1ccco1	-2.9%	?	22.4µM*	?	22.8%	-6.0%
Cc1ccccc1C(=O)N1CCC(C(=O)OCc2nc(N)nc(Nc3ccccc3)n2)CC1	3.3%	-16.6%	?	3.2%	46.2%	·
CCOC(=O)N1CCC(NC(=O)C2CCN(C(=O)N3CCOc4ccccc43)CC2)CC1	5.9%	100µM*	0.4%[12.7 µM]	30.3%	2.5%	-6.0%
CCOC(=O)c1c(C)nn(-c2ccc(NC(=O)c3c(C)noc3C)cc2)c1C	·	-10.6%	44.7µM*	5.7%	14.8%	6.8%
CCOC(=O)N1CCC2(CC1)C(C#N)=C(N)Oc1n[nH]c(C)c12	7.0%	-19.0%	?	14.1%	23.6%	5.6%
COc1ccc(C2c3cccn3CCN2S(=O)(=O)c2ccc([N+](=O)[O-])cc2)cc1 (stereo unspecified)	13.0%	-34.7%	12.6µM*	?	-4.4%	·
C/C(=N\NC(=O)c1cc(C2CC2)nc2ccccc12)c1ccc(C)s1	2.6%	-2.8%	39.8µM*	-9.9%	35.9%	-8.3%
SMILES	TDP1 inh	JMJD2A Tudor inh	G9a block	BAZ2B inh	HP1b binding inh	Sfp inh
Cc1cc(C)cc(-n2ccn(CC(=O)Nc3cc(C)ccc3C)c(=O)c2=O)c1	1.3%	17.1%	-14.5%[59 µM]	-1.2%	42.4%	·
O=C(CSc1nnc(-c2ccccn2)n1-c1ccc(Cl)cc1)Nc1ccc2c(c1)OCO2	4.7%	-25.9%	14.1µM*	?	40.1%	1.5%
O=C(CCl)N1CCN(CC(=O)N2CCCC2)CC1	·	6.0%	21.5%	1.7%	43.6%	-2.2%
Cc1ccc(C2Nc3cccc4cccc(c34)N2)s1	2.7%	?	12.6µM*	?	?	?
O=C1C2C3C=CC(C4CC34)C2C(=O)N1/N=C/c1ccc(-c2ccc(Cl)cc2[N+](=O)[O-])o1 (stereo unspecified)	5.0%	?	35.5µM*	?	?	-27.1%
C=C1C(=O)OC2C[C@@]3(C)CCCC(C)C3=CC12 (stereo partly specified)	-6.1%[56.1 µM]	·	·	·	·	2.7%
CCOc1ccc(NC(=O)CCCn2c(=S)[nH]c3ccsc3c2=O)cc1	0.0%	-2.4%	?	14.7%	31.0%	3.3%
CN1C/C(=C/c2ccncc2)C(=O)/C(=C/c2ccncc2)C1	11.8%	0.0%	50.1µM*	-34.9%	35.7%	1.5%
O=C(O)c1cccc(S(=O)(=O)Nc2ccc([N+](=O)[O-])cc2O)c1	-1.2%	?	22.4µM*	-27.8%	10.7%	?
COc1ccc(Cl)cc1NS(=O)(=O)c1ccc(S(=O)(=O)N2CCCC2)cc1	0.0%	-7.5%	8.91µM*	-7.5%	28.1%	-3.4%
CCn1cc(S(=O)(=O)c2cccc(C)c2)c(=O)c2cc(F)c(N3CCCC(C)C3)cc21 (stereo unspecified)	6.2%	-10.9%	6.4%[59 µM]	4.9%	28.4%	·
Cc1cc(C)cc(N(CCC#N)C(=O)COC(=O)C2CCN(S(=O)(=O)c3ccc(C)c(C)c3)CC2)c1	-7.6%	-15.1%	-44.3%	6.7%	18.6%	·
COc1cc(NC(=S)NCc2cccnc2)cc(OC)c1OC	2.7%	-2.8%	6.7%	0.7%	40.0%	?
Nc1cnn(Cc2ccc(F)cc2)c1	1.2%	-20.9%	?	?	28.5%	24.3%
N#CC(C#N)=Cc1cccn1-c1ccc(C(=O)O)cc1	3.16µM*	?	11.2µM*	20µM*	?	23.2%
CC1CCc2c(sc3nc(CN4CCOCC4)nc(NS(=O)(=O)c4cccc([N+](=O)[O-])c4)c23)C1 (stereo unspecified)	7.8%	-30.8%	-9.7%[12.7 µM]	-36.0%	16.4%	?
COC(=O)CCCCCN1C(=O)/C(=C\c2ccncc2)SC1=S	10.6%	44.7µM*	10µM*	25.1µM*	?	-2.7%
O=C(C1=C(O)C(=O)N(CCN2CCOCC2)C1c1ccc([N+](=O)[O-])cc1)c1cc2ccccc2o1 (stereo unspecified)	6.6%	3.1%	39.8µM*	-20.8%	4.8%	-28.7%
Cc1ccc(/C=N/N2CCN(Cc3ccccc3)CC2)o1	9.3%	-33.1%	20µM*	?	-2.5%	-25.3%
O=C(/C=C/c1ccc(F)cc1)Nc1nc2n(n1)C(c1ccc(Cl)cc1)C=C(c1ccccc1)N2 (stereo unspecified)	11.4%	1.3%	-9.2%[59 µM]	5.2%	35.5%	·
C=CCN(CC=C)C(=S)NC(=O)/C=C/c1ccc(C)cc1	0.0%	0.0%	25.4%[59 µM]	-0.3%	33.5%	-8.6%
O=C1C(=O)N(CCN2CCOCC2)C(c2ccccc2)/C1=C(\O)c1ccc2c(c1)OCCO2 (stereo unspecified)	4.3%	?	?	-15.0%	9.2%	11.5%

High-throughput results as filed in PubChem BioAssay.
